{"source": "PubChem BioAssay AID1240", "about": "(Sanford-Burnham Center for Chemical Genomics, 2008)", "note": "About 800 (1.6%) of roughly 50,000 compounds showed an effect of 50% or more. Shown is part of a subset that was picked to be rich in strong results.", "data": [{"target": "Bcl-2-like protein 10 (Homo sapiens) (UniProt Q9HD36)", "sequence (Q9HD36 whole entry, looked up)": "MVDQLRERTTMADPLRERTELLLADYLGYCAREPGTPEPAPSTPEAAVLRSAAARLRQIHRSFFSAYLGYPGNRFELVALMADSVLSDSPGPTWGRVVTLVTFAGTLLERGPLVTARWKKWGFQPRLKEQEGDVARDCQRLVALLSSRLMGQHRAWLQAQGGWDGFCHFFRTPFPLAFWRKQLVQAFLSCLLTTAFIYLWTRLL", "experiment": "TR3 peptide-Bcl-B binding displacers, biochemical primary FP assay, phenotype converters (AID 1240);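 note: 0% = Bcl-B with tracer peptide and DMSO and 100% = tracer peptide lacking Bcl-B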", "conditions": "GST-Bcl-B / FITC-TR3 peptide fluorescence polarization; stronger effect = higher value; compound at 3.75 mg/L", "units": {"displacement": "%"}, "values": [{"compound": "O=C(NC1C2CC3CC(C2)CC1C3)c1ccccc1F", "note": "(centres undefined)", "displacement": 4.9}, {"compound": "N#C/C(=N\\Nc1ccccc1F)c1nc(-c2ccccc2)cs1", "displacement": 7.2}, {"compound": "CCC1=NN2C(=N)/C(=C/c3ccc(-c4ccc([N+](=O)[O-])cc4Br)o3)C(=O)N=C2S1", "displacement": 4}, {"compound": "NC(=O)c1ccc(NC(=O)COc2ccccc2Cl)cc1", "displacement": -2}, {"compound": "CCn1c2c(c3cc(C4CCCCC4)ccc31)CCCC2O", "note": "(centres undefined)", "displacement": 2.5}, {"compound": "Cc1cc(C)c(-n2c(O)c(/C=C3\\C=Nc4ccccc43)c(=O)[nH]c2=O)c(C)c1", "displacement": -4.1}, {"compound": "COc1ccccc1/C=c1\\sc2nc(-c3ccc(C)cc3)nn2c1=O", "displacement": 61.7}, {"compound": "COc1ccc(N2C(=O)NC(=O)/C(=C\\c3ccc(C)cc3)C2=O)cc1", "displacement": -6}, {"compound": "CCC(c1ccccc1)c1nnc(NC(=O)Nc2cccc(Cl)c2)s1", "note": "(centres undefined)", "displacement": -0.8}, {"compound": "CC(C)C1=NN2C(=N)/C(=C/c3cc(Cl)ccc3OCc3ccccc3)C(=O)N=C2S1", "displacement": -7.4}, {"compound": "NC(=S)N/N=C/c1cccn1-c1ccc([N+](=O)[O-])cc1", "displacement": -1}, {"compound": "COc1ccc(N=Cc2c(O)n(-c3ccccc3)c(=O)[nH]c2=O)cc1Cl", "displacement": 113}, {"compound": "O=C(/C=C/c1ccccc1)C1=C(O)C(=O)N(c2ccccc2)C1c1ccccc1F", "note": "(centres undefined)", "displacement": 2}, {"compound": "O=C1c2ccccc2-c2onc3ccc(Cl)c1c23", "displacement": 40.4}, {"compound": "Cc1cccc(NC(=O)/C(C#N)=C\\c2ccc(Sc3ccccc3)o2)c1C", "displacement": 74.9}, {"compound": "Cc1ccc(Cc2cnc(NC(=O)c3cccc([N+](=O)[O-])c3)s2)cc1", "displacement": 26.3}, {"compound": "Cc1nc2cc(N=Cc3ccccc3O)ccc2n1C", "displacement": 12.7}, {"compound": "CC(C)CC(NC(=O)c1ccccc1)C(=O)OCC(=O)N1c2ccccc2Sc2ccccc21", "note": "(centres undefined)", "displacement": 9.1}, {"compound": "CN(C)CCOC(=O)C12CCC3CC(CC(C3)C1)C2", "displacement": 11.3}, {"compound": "CC(=O)Nc1ccc(Nc2nc3ccccc3nc2Nc2ccc(NC(C)=O)cc2)cc1", "displacement": -13.4}, {"compound": "COc1ccc(/C=C(\\C#N)c2ccc([N+](=O)[O-])cc2)c(OC)c1", "displacement": 110}, {"compound": "Cc1cc(C)c2nc(Nc3nc4ccccc4c(=O)[nH]3)nc(C)c2c1", "displacement": 9.2}, {"compound": "Cc1cccc(N2C(=O)S/C(=C/c3cccc([N+](=O)[O-])c3)C2=O)c1", "displacement": 14.3}, {"compound": "COc1ccc(Br)cc1C(=O)Nc1ccc(-c2nc3ccccc3o2)cc1", "displacement": 134}, {"compound": "CN1CCc2c(sc3c2C(=O)NC(c2ccc(Cl)s2)N3)C1", "note": "(centres undefined)", "displacement": 4}, {"compound": "COc1ccc(C(NC(C)=O)NC(C)=O)cc1OC", "displacement": 6.3}, {"compound": "CSc1ccc(S(=O)(=O)NCc2ccccc2C)cc1", "displacement": 16.3}, {"compound": "Cc1cc(OCC(=O)Nc2cccc(F)c2)cc(C)c1Cl", "displacement": 4.1}, {"compound": "COc1ccc(/C=C2\\C=C(c3ccc(C)cc3)OC2=O)cc1[N+](=O)[O-]", "displacement": 6.6}, {"compound": "CCCCOc1ccc(/C=C2\\SC(=S)N(C(C)C(=O)O)C2=O)cc1OC", "note": "(centres undefined)", "displacement": 3.8}, {"compound": "COc1ccc(C(=O)N2CCN(Cc3ccccc3F)CC2)cc1OC", "displacement": 56}, {"compound": "CSc1nnc2c(n1)OC(c1ccc(OCc3ccccc3)cc1)Nc1ccccc1-2", "note": "(centres undefined)", "displacement": 7.4}, {"compound": "Nc1ccc(C(=O)Nc2cccc(O)c2)cc1", "displacement": 11.4}, {"compound": "O=C1NN(c2ccccc2)C(=O)/C1=C/c1ccc(-c2ccc(F)cc2)o1", "displacement": 8.1}, {"compound": "Cc1ccc(C(=O)Nc2ccc(NC(=O)c3ccco3)c(Cl)c2)cc1C", "displacement": -8.9}, {"compound": "COC(=O)c1ccc(C2C(C(=O)OC(C)C)=C(C)N=C3SCCC(=O)N32)cc1", "note": "(centres undefined)", "displacement": 11.3}, {"compound": "O=C1CCNc2c(Cl)cc(Cl)cc21", "displacement": 88.6}, {"compound": "Cc1ccc(-c2cc(-c3ccncc3)c(C#N)c(N)c2C#N)cc1", "displacement": 21.2}, {"compound": "COc1ccc(-c2nn(-c3ccccc3)cc2/C=c2\\sc3nc(-c4ccc(C)cc4)nn3c2=O)cc1", "displacement": 8.3}, {"compound": "CCN(CC)c1ccc(/C=C2/C(=O)NN(c3ccc(C)c(Cl)c3)C2=O)c(O)c1", "displacement": 59.2}, {"compound": "O=C1NC(=O)N(c2ccccc2)C(=O)/C1=C\\c1ccc(-c2ccccc2Cl)o1", "displacement": 42.6}, {"compound": "CC(=O)NC1=NC(=O)/C(=C\\c2cn(C)c3ccccc23)S1", "displacement": 123}, {"compound": "CCOC(=O)C1=C(O)/C(=C/c2cccc(Br)c2)SC1=Nc1ccc([N+](=O)[O-])cc1", "displacement": 63.1}, {"compound": "O=C(Nc1cccc([N+](=O)[O-])c1)c1ccc(-c2ccc(Cl)cc2)o1", "displacement": 9}, {"compound": "O=C(Nc1ccccc1C(=O)NCCCn1ccnc1)c1ccccc1", "displacement": 83.5}, {"compound": "COc1ccc(-n2c(O)c(C=Nc3cccc(Cl)c3)c(=O)[nH]c2=O)cc1", "displacement": 14.2}, {"compound": "CCOc1cc(/C=C2\\Sc3ccccc3C2=O)ccc1OC", "displacement": 0.2}, {"compound": "COc1ccc(NC(=O)c2ccc(N(Cc3ccc(Cl)cc3)S(C)(=O)=O)cc2)c(OC)c1", "displacement": 26.7}, {"compound": "COc1ccc(-c2nc3ccccc3o2)cc1NC(=O)c1ccc(Br)o1", "displacement": 63}, {"compound": "CCOC(=O)C1=C(C)NC(C)=C(C(=O)OCC)C1c1ccc(F)cc1", "displacement": 0}, {"compound": "CCOc1ccccc1/C=C1\\C(=O)NC(=O)N(c2ccc(Br)c(C)c2)C1=O", "displacement": -7.9}, {"compound": "O=C(O)CCCCCN1C(=O)C(O)=C(C(=O)/C=C/c2ccccc2)C1c1ccccc1Cl", "note": "(centres undefined)", "displacement": -7.2}, {"compound": "CC(=O)N(Cc1ccc2c(c1)OCO2)C1CC(=O)N(c2ccc(Br)cc2)C1=O", "note": "(centres undefined)", "displacement": 72.3}, {"compound": "Cn1c(=O)cc(-c2ccccc2)c2ccccc21", "displacement": 7.4}, {"compound": "COCCCNC(=O)C(=O)Nc1ccccc1F", "displacement": -11.9}, {"compound": "COc1ccc(N(CC(=O)N2CCN(c3ccccc3OC)CC2)S(=O)(=O)c2ccccc2)c(OC)c1", "displacement": 8.6}, {"compound": "COc1ccccc1N1C(=O)C2C(C1=O)C1C=CC2C12CC2", "note": "(centres undefined)", "displacement": 15.1}, {"compound": "COC(=O)c1ccc(C(=O)OC)c(NC(=O)COc2ccccc2Cl)c1", "displacement": 73.8}, {"compound": "O=C(O)CCCCCCCCCCN1C(=O)/C(=C/c2cccc(Br)c2)SC1=S", "displacement": -3.4}, {"compound": "O=C(O)CCCCCN1C(=O)C(O)=C(C(=O)/C=C/c2ccccc2)C1c1ccccc1", "note": "(centres undefined)", "displacement": 4.7}, {"compound": "O=C(Nc1ccccc1[N+](=O)[O-])c1c(-c2cnc3ccccc3c2C(=O)Nc2ccccc2[N+](=O)[O-])cnc2ccccc12", "displacement": -1.5}, {"compound": "COc1ccc(-c2c(C#N)c(N)nc3c2CCCCC3)cc1OC", "displacement": -2.3}, {"compound": "CC(=O)NC1=NC(=O)/C(=C\\c2ccc(I)o2)S1", "displacement": 20.2}, {"compound": "Cc1c(O)ccc2c3c(c(=O)oc12)CCC3", "displacement": 12.3}, {"compound": "NS(=O)(=O)c1ccc(-c2ccc(/C=C3\\Sc4ccccc4C3=O)o2)cc1", "displacement": -71.8}, {"compound": "C/C(=N\\N=C1\\NC(=O)C(CC(=O)Nc2ccc(Cl)cc2Cl)S1)c1ccc(Cl)cc1", "note": "(centres undefined)", "displacement": 15.5}, {"compound": "C=CCN1C(=O)/C(=C\\c2cccc(OCc3cccc4ccccc34)c2)SC1=S", "displacement": 15.9}, {"compound": "CC1(C)NN(c2ccccc2)C(=S)N1c1ccccc1", "displacement": 9.6}, {"compound": "CCCC(C)NS(=O)(=O)c1ccccc1[N+](=O)[O-]", "note": "(centres undefined)", "displacement": 3}]}]}
